Results reported in PubChem BioAssay (NCATS).
Inconclusive results are not listed. Where a call stands in place of a potency, no number is given. The source made the active and inactive calls. Calls follow the shape of the dose curve; as a rule, active = well fitted curve in the direction sought with a large enough effect; inconclusive = small, poorly fitted or top-dose-only effect, or another doubt; inactive = no such curve, though single readings can be large; an effect the other way counts as inactive or inconclusive.

How the values were obtained:
[1] = qHTS for Inhibitors of the Aldehyde Dehydrogenase Family (ALDH1A2, ALDH1A3, ALDH2, ALDH3A1) (AID 2061307); settings: ALDH inhibition qHTS; series mostly up to 50.3 µM; also: nearly all actives have a fitted effect of over 50% in size; as to potency: test system not described further here; potency is read from the fitted curve at half-maximal effect
[2] = target: Aldehyde dehydrogenase, mitochondrial (Homo sapiens) (UniProt P05091); assay: qHTS for Inhibitors of the Aldehyde Dehydrogenase Family (ALDH2) Primary screen (AID 2061308); settings: ALDH2 enzyme inhibition qHTS, 1536-well; series mostly up to 56 µM; also: nearly all actives have a fitted effect of over 55% in size
[3] = target: Retinaldehyde dehydrogenase 3 (Homo sapiens) (UniProt P47895); assay: qHTS for Inhibitors of the Aldehyde Dehydrogenase Family (ALDH1A3) Confirmatory screens (AID 2061311); settings: ALDH inhibition qHTS; series mostly up to 46 µM; also: nearly all actives have a fitted effect of over 60% in size; also: potency is read from the fitted curve at half-maximal effect
[4] = target: Retinal dehydrogenase 2 (Homo sapiens) (UniProt O94788); assay: qHTS for Inhibitors of the Aldehyde Dehydrogenase Family (ALDH1A2) Confirmation screens (AID 2061314); settings: ALDH1A2 enzyme inhibition qHTS confirmation; series mostly up to 45.9 µM; also: nearly all actives have a fitted effect of over 65% in size; also: potency is read from the fitted curve at half-maximal effect
[5] = target: Retinaldehyde dehydrogenase 3 (Homo sapiens) (UniProt P47895); assay: qHTS for Inhibitors of the Aldehyde Dehydrogenase Family (ALDH1A3) Primary screen (AID 2061315); settings: ALDH inhibition qHTS; series mostly up to 56 µM; also: potency is read from the fitted curve at half-maximal effect
[6] = target: Aldehyde dehydrogenase 1A1 (Homo sapiens) (UniProt P00352); assay: qHTS for Inhibitors of the Aldehyde Dehydrogenase Family (ALDH1A1) Confirmatory screens (AID 2061316); settings: ALDH inhibition qHTS; series mostly up to 47.3 µM; also: nearly all actives have a fitted effect of over 65% in size; also: potency is read from the fitted curve at half-maximal effect

| Compound | Potency [1] | Potency [2] | Potency [3] | Potency [4] | Potency [5] | Potency [6] |
| --- | --- | --- | --- | --- | --- | --- |
| Cc1csc2c1c(=O)n(O)c(=O)n2Cc1ccccc1 | inactive | – | – | – | – | – |
| CN(C)[S+](=O)([O-])c1ccc(-c2cncc(NC(=O)c3cccs3)c2)cc1 | 2 µM (active) | inactive | 0.562 µM (active) | 6.31 µM (active) | inactive | inactive |
| Cc1ccc(OCCn2c(CCNC(=O)c3cccc(C(F)(F)F)c3)nc3ccccc32)cc1 | inactive | inactive | inactive | inactive | inactive | inactive |
| CC(=O)N1CCN(c2ccc(NCc3cccs3)cc2)CC1 | 3.18 µM (active) | inactive | 7.98 µM (active) | 5.65 µM (active) | – | 10.1 µM (active) |
| COc1ccc(-n2c(C)c(C(C)=O)c3cc(O)ccc32)cc1 | inactive | inactive | inactive | inactive | inactive | inactive |
| NC(=O)C1CCN(c2ncc(-c3ccc(Br)cc3)s2)CC1 | 5.65 µM (active) | inactive | 22.4 µM (active) | inactive | inactive | 11.3 µM (active) |
| Oc1ccc(CNc2cc(C(F)(F)F)ccn2)c2cccnc12 | 20.1 µM (active) | inactive | 5.65 µM (active) | 7.12 µM (active) | – | 11.3 µM (active) |
| COc1cccc(C2=Nn3c(nnc3-c3ccccc3C)SC2)c1 | 2.51 µM (active) | inactive | 22.4 µM (active) | 17.8 µM (active) | inactive | 10.1 µM (active) |
| CN(C)c1cccc(-c2cnc(N3CCC(C(N)=O)CC3)s2)c1 | 8.96 µM (active) | inactive | 15.9 µM (active) | inactive | – | 10.1 µM (active) |
| Cc1cnc(-c2ccccc2CO)nc1NCC1CCN(c2cccnc2)CC1 | inactive | inactive | inactive | 11.3 µM (active) | inactive | – |
| Cc1ccc(CNc2ncnc3ccc(-c4ccoc4)cc23)o1 | inactive | inactive | inactive | 20.1 µM (active) | inactive | – |
| c1ccc(-n2cc(-c3nnc4n3CCCCC4)cn2)cc1 | inactive | inactive | 14.2 µM (active) | 12.7 µM (active) | inactive | inactive |
| COc1ccc(C2Nc3cccc(OC)c3C(=O)N2Cc2ccccc2)cc1COc1ccc(NC(C)=O)cc1 (stereo unspecified) | 1.13 µM (active) | inactive | 12.7 µM (active) | 10.1 µM (active) | inactive | 11.3 µM (active) |
| O=C1Nc2c(Cl)cccc2/C1=C\c1cc(Cl)c(O)c(Cl)c1 | 1.79 µM (active) | inactive | inactive | 25.2 µM (active) | inactive | 7.12 µM (active) |
| COc1ccc(-c2c(NC(C)=O)sc3c2CCNC3)cc1 | inactive | inactive | inactive | 20.1 µM (active) | inactive | 11.3 µM (active) |
| CN(CC(=O)Nc1cccc(N2CCOCC2)c1)Cc1c(O)ccc2ccccc12 | 5.65 µM (active) | inactive | 12.7 µM (active) | 11.3 µM (active) | inactive | 4 µM (active) |
| N#Cc1cccc(C#N)c1-c1nc2c3ccccc3c3cc(Cl)ccc3c2[nH]1 | inactive | inactive | 5.65 µM (active) | inactive | 25.1 µM (active) | – |
| COC(=O)c1ccc(O)c2ncc(N3CC[C@H](N)C3)cc12 | inactive | inactive | 12.7 µM (active) | inactive | inactive | 11.3 µM (active) |
| Cc1ccc(S(=O)(=O)Nc2cnccc2C(=O)Nc2nc(-c3ccc4c(c3)CCCC4)cs2)cc1 | 22.5 µM (active) | inactive | inactive | 8.96 µM (active) | inactive | 11.3 µM (active) |
| O=C(O)c1cccc(-n2cccc2/C=C2/C(=O)N(Cc3ccc(F)cc3)C(=O)N2Cc2ccc(F)cc2)c1 | 14.2 µM (active) | inactive | inactive | inactive | inactive | inactive |
| O=S(=O)(NN1CCOCC1)c1ccc(Br)cc1 | 22.5 µM (active) | inactive | inactive | 11.3 µM (active) | inactive | 3.57 µM (active) |
| COc1cccc(C2c3c(ncn(-c4ccccc4)c3=N)Oc3ccc4ccccc4c32)c1 (stereo unspecified) | inactive | inactive | 11.3 µM (active) | 12.7 µM (active) | inactive | – |
| CCOC(=O)c1ccc2c(c1)c(C(C)=O)c(C)n2-c1ccc(OC)cc1 | inactive | inactive | inactive | inactive | inactive | inactive |
| COc1ccccc1-c1nc(-c2ccc(C(=O)O)cc2)no1 | 2.14 µM (active) | inactive | 1.13 µM (active) | inactive | – | inactive |
